Source: PubChem BioAssay (Tox21)
Inconclusive results are not listed. A call without a number means that no potency is given here. Unmarked numbers belong to inactive results. Active and inactive are the calls of the source. Calls follow the shape of the full dose curve.

Test: qHTS assay to identify small molecule agonists of the progesterone receptor (PR) signaling pathway - cell viability counter screen (AID 1346799); also: nearly all actives have a fitted effect of over 45% in size
Conditions: PR-UAS-bla HEK293T viability, CellTiter-Glo luminescence, 16 h; series mostly up to 92.4 µM
From the text: National Center for Advancing Translational Sciences [NCATS]
NIH Chemical Genomics Center [NCGC]
U.S. Environmental Protection Agency [EPA]
National Institutes of Environmental Health Sciences [NIEHS]
National Toxicology Program [NTP]
U.S. Food and Drug Administration [FDA]
Progesterone receptor (PR), a nuclear hormone receptor, plays an important role in development, metabolic homeostasis and reproduction. It is activated by the steroid hormone progesterone. Endocrine disrupting chemicals (EDCs) and their interactions with steroid hormone receptors like PR causes disruption of normal endocrine function. To identify the compounds that stimulate PR signaling, a PR-UAS-bla GripTite cell line i.e. PR-UAS-bla HEK293T (Invitrogen, Carlsbad, CA, USA) containing a beta-lactamase reporter gene under the control of an UAS response element was used to screen Tox21 10K compound library. The cytotoxicity of the Tox21 compound library against the PR-bla cell line was tested in parallel by measuring the cell viability using CellTiter-Glo assay in the same wells.
Tox21 Assay Protocol Summary:
PR-UAS-bla HEK293T cells were dispensed at 3,000 cells/5 uL of assay medium containing 2% charcoal stripped FBS per well into black wall/clear-bottom 1536-well plates using a Multidrop Combi (ThermoFisher Scientific, Waltham, MA) dispenser. After the assay plates were incubated at a 37C and 5% CO2 for 6 hr, 23 nL of compounds dissolved in DMSO, positive controls or DMSO only was transferred to the assay plate by a Pintool station (Kalypsys, San Diego, CA). The plates were incubated at 37C and 5% CO2 for 16 hr. Then 1 uL of LiveBLAzer B/G FRET substrate was added using a Flying Reagent Dispenser (FRD, Aurora Discovery, San Diego, CA), the plates were incubated at room temperature for 2 hours, and fluorescence intensity was measured by an Envision plate reader (PerkinElmer, Shelton, CT). For cell viability readout that measures cytotoxicity, 4 uL/well of CellTiter-Glo reagent was added into the assay plates using a FRD. After 30 min incubation at room temperature, the luminescence intensity in the plates was measured using a ViewLux (PerkinElmer) plate reader.

| Structure (SMILES) | Potency | activity change, negative = cytotoxicity |
| --- | --- | --- |
| C[C@H]1O[C@H](O[C@H]2[C@H](O)[C@@H](O)[C@@H](O[C@H]3[C@H](O)[C@@H](O)[C@H](O)O[C@@H]3CO)O[C@@H]2CO)[C@H](O)[C@@H](O)[C@@H]1N[C@H]1C=C(CO)[C@@H](O)[C@H](O)[C@H]1O | inactive |  |
| C=CCOc1c(Br)cc(Br)cc1Br | inactive |  |
| CCCCCCCC[Si](OCC)(OCC)OCC | inactive |  |
| O=CO |  | 21.2% [at 8.39 µM] |
| C1CCN2C[C@@H]3C[C@@H](CN4CCCC[C@@H]34)[C@H]2C1 | inactive |  |
| CC(=O)N(CC(O)CO)c1c(I)c(C(=O)NCC(O)CO)c(I)c(C(=O)NCC(O)CO)c1I (stereo not given) | inactive |  |
| N#CCCOCCOCCC#N | inactive |  |
| O=CN1CCOCC1 | inactive |  |
| O=c1[nH]c(=O)c2ccccc2o1 | inactive |  |
| CC(Cl)COP(=O)(OCC(C)Cl)OCC(C)Cl (stereo not given) | inactive |  |
| C=CCOCC(CO)(COCC=C)COCC=C | inactive |  |
| OC[C@@H](O)[C@H](O)[C@@H](O)[C@@H](O)CO | inactive |  |
| C[N+](C)(C)CC(O)CCl (stereo not given) | inactive |  |
| CC(=O)/C=C/c1ccco1 | inactive |  |
| COc1cc(C=O)ccc1OC(=O)C(C)C | inactive |  |
| O=C1CC[C@H](C(=O)N2CCCCC2)N1 | inactive |  |
| C1=CCC(c2ccccc2)CC1 (stereo not given) | inactive |  |
| CCC1Nc2cc(Cl)c(S(N)(=O)=O)cc2S(=O)(=O)N1 (stereo not given) | inactive |  |
| O=C(COCCOCCOCC(=O)Nc1c(I)cc(I)c(C(=O)O)c1I)Nc1c(I)cc(I)c(C(=O)O)c1I | inactive |  |
| CCNC(=O)NCCCOc1cccc(CN2CCCCC2)c1 | inactive |  |

| Structure (SMILES) | Potency | activity change, negative = cytotoxicity |
| --- | --- | --- |
| C=CCOCC(O)CCl (stereo not given) | inactive |  |
| Nc1cc(S(=O)(=O)O)ccc1S(=O)(=O)O | inactive |  |
| Cc1ccc(C(=O)C(=O)O)cc1C | inactive |  |
| C[C@H](CCC(=O)NCC(=O)O)[C@H]1CC[C@H]2[C@@H]3[C@H](O)C[C@@H]4C[C@H](O)CC[C@]4(C)[C@H]3C[C@H](O)[C@]12C | inactive |  |
| O=C1NC2NC(=O)NC2N1 (stereo not given) | inactive |  |
| CCOC(=O)CC#N | inactive |  |
| Cc1ccccc1OCC1CO1 (stereo not given) | inactive |  |
| Cc1cccc(NC(=S)N(C)C)c1 | inactive |  |
| CNC(=O)C(c1ccccc1)c1ccccc1 | inactive |  |
| O=S(=O)(O)c1cc(O)ccc1O | inactive |  |
| O=C(c1ccc2c(c1)C(=O)OC2=O)c1ccc2c(c1)C(=O)OC2=O | inactive |  |
| CC(=O)Nc1ncc([N+](=O)[O-])s1 | inactive |  |
| CCCCCCCCC(=O)OCC | inactive |  |
| Cc1nc2n(c(=O)c1CCN1CCC(C(=O)c3ccc(F)cc3)CC1)CCS2 | inactive |  |
| CCN(CCC#N)c1ccccc1 | inactive |  |
| CN(C)CCOCCN(C)CCO | inactive |  |
| Cc1ccccc1C | inactive |  |
| CCC1COC(=O)O1 (stereo not given) | inactive |  |
| CC(C)COC(=O)/C=C/c1ccccc1 | inactive |  |
| CCCCC(C)C(=O)O (stereo not given) | inactive |  |
